Experimental data taken from PubChem BioAssay AID1851 (National Center for Advancing Translational Sciences (NCATS), 2009).
Values joined by “and” are separate entries in the source; they are usually repeats but may differ in a detail not shown here. Equal values may be shown once. About 4,000 (25%) of roughly 16,000 compounds were called active. Roughly 26% stayed inconclusive and do not appear here. The call rests on the fitted dose curve; in most records, active means well fitted curve in the direction sought with a large enough effect; inconclusive means small, poorly fitted or top-dose-only effect, or effect the other way; inactive means no such curve, though single readings can be large or run the other way. Only a sample is shown. More than one record can exist for a structure, and the calls need not agree.

molecular target: Cytochrome P450 2C9 (Homo sapiens) (UniProt P11712); assay: Cytochrome panel assay with activity outcomes; details: recombinant CYP, pro-luciferin dealkylation, luminescence, p450-cyp2c9; series mostly up to 57.1 µM; activity, negative = inhibition: at the top concentration
On the % scale 0 is the no-effect control and ±100 the full control effect.

Cytochrome P450 2C9 (Homo sapiens), sequence (P11712 whole entry, looked up): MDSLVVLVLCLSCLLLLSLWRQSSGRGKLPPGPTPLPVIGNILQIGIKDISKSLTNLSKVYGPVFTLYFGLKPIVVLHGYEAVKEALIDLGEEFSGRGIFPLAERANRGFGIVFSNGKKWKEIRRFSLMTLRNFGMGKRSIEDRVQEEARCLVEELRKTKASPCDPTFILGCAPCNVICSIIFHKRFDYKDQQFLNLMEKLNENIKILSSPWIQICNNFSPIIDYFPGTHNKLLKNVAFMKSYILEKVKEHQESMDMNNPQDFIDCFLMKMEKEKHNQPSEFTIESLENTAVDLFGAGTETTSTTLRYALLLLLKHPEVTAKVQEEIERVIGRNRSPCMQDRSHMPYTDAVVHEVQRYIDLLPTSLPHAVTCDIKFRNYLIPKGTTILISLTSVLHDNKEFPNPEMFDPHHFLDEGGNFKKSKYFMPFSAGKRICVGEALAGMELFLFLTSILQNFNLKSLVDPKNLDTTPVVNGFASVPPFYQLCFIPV

Row | SMILES | activity, negative = inhibition | AC50
1 | O=C(CNc1cccc(Cl)c1)c1ccc(Cl)cc1 | -14.9% (inactive) | 
2 | COC(=O)C/C=C\[C@@H](C)[C@@H](/C=N\OC[C@@H]1O[C@H](c2ccccc2)C=C[C@@H]1Oc1ccc(OC)cc1)NS(=O)(=O)c1ccc(C)cc1 |  | 1.26 µM (active)
3 | OC[C@@H](O)CN1CCN(c2ccccc2)CC1 | 5.85% [at 25.6 µM] (inactive) | 
4 | NCCCCNCCCN |  | inactive and 12.6 µM (active)
5 | S=C1SCN(CCN2CCOCC2)CN1Cc1ccccc1 |  | 12.6 µM (active)
6 | COc1cc(/C=C2\SC(=S)N(Nc3ccccc3)C2=O)cc(OC)c1OC |  | 6.31 µM (active)
7 | O=C1c2ccccc2CCC12N=NCC2c1ccc(Cl)cc1 (stereo not drawn) |  | 14.1 µM (active)
8 | Cc1ccc(C2C(C(=O)c3sc(C)nc3C)=C(O)C(=O)N2CCN2CCOCC2)o1 (stereo not drawn) | 12.4% (inactive) | 
9 | CC[C@@]1([N+](=O)[O-])C[C@H]2C=C[C@@H]1C2 | -0.495% [at 11.4 µM] (inactive) | 
10 | CCNc1ncc2nc(C)c(=O)n(C3CC3)c2n1 | -15% (inactive) | 
11 | O=S(=O)(c1ccccc1)N1CCC2(CCCN(c3ccccc3)C2)CC1 |  | 1.26 µM (active)
12 | Cc1cc(C(F)F)n2ncc(C(=O)NCc3ccccc3C(F)(F)F)c2n1 | -63.8% (inactive) | 
13 | CO[C@H]1COC(=O)C/C=C\[C@H](C)[C@H](OC)COC(=O)[C@@H](C)COC(=O)C/C=C\[C@@H]1C | -5.38% [at 11.4 µM] (inactive) and 5.78% [at 11.4 µM] (inactive) | 
14 | O=C(O)[C@@H](O)[C@@H](O)[C@@H](O)[C@@H](O)C(=O)O (tested in a mixture with another compound) | -19.4% [at 25.6 µM] (inactive) | 
15 | COCC(=O)N1CCC2(CC1)CN(C(=O)Nc1ccc(OC)cc1)C2 | -5.72% (inactive) | 
16 | CS(=O)(=O)Nc1cccc(-c2ccc3ncnc(NCc4cccnc4)c3c2)c1 | -11.8% [at 2.29 µM] (inactive) | 
17 | COc1ccc(Nc2ncc3c(n2)CC(c2ccc(C)cc2)CC3=O)cc1 (stereo not drawn) |  | 5.01 µM (active)
18 | N#Cc1cccc(-c2nc(NCCN3CCOCC3)c3ccccc3n2)c1 | 5.64% [at 2.29 µM] (inactive) | 
19 | O=C(CSc1nc2ccccc2c(=O)n1CCCO)NCc1ccccc1 |  | 12.6 µM (active)
20 | CN(Cc1ccco1)c1ccnc(-c2cccnc2)n1 | 16.4% [at 2.29 µM] (inactive) | 
21 | c1nc(NC2CC2)c2cc(-c3ccoc3)ccc2n1 | -5.58% [at 2.29 µM] (inactive) | 
22 | NNS(=O)(=O)c1cc(C(=O)O)cc(C(=O)O)c1 | -5.43% [at 11.4 µM] (inactive) | 

Row | SMILES | activity, negative = inhibition | AC50
23 | O=C1c2ccccc2C(=O)c2c1ccc(C(=O)O)c2-c1ccc2ccccc2c1 |  | 1.58 µM (active)
24 | COC(=O)N1CCC2(CC1)CCN(c1ccccc1)CC2 | -2.09% (inactive) | 
25 | NC[C@](O)(CS(=O)(=O)O)c1ccc(Cl)cc1 | 11.2% (inactive) | 
26 | COC(=O)c1c(NC(=O)C(C)(C)C)sc2c1C(C(=O)OC)CC2 (stereo not drawn) |  | 20 µM (active)
27 | CCCCNCCOCCSc1ccc(Cl)cc1 | -16.8% (inactive) | 
28 | Cc1cc(NC(=O)COC(=O)c2ccc(S(=O)(=O)N3CCCc4ccccc43)cc2)no1 |  | 3.55 µM (active)
29 | COCC(=O)N1CCC2(CCCN(c3ncccn3)C2)CC1 |  | inactive
30 | COc1ccc(Oc2ncc3nc(-c4cccs4)c(=O)n(-c4ccccc4)c3n2)cc1 | -29.6% (inactive) | 
31 | CC(C)=CCC/C(C)=C/CO/N=C1/C[C@@H](O)[C@@H](O)[C@@H]2[C@@H]3C(=O)N(C[C@@H]4CCCO4)C(=O)[C@H]3CC[C@@H]12 | 9.34% [at 11.4 µM] (inactive) | 
32 | COCCNC(=O)c1onc(CSc2ccc(Cl)cc2)c1C(=O)O |  | 5.01 µM (active)
33 | Cc1ccccc1-c1nccc(NCc2cccs2)n1 | -17.9% [at 2.29 µM] (inactive) | 
34 | N#CCCn1c(=O)c(-c2ccccc2)nc2cnc(Nc3ccccc3)nc21 | 16.4% (inactive) | 
35 | Cc1cccc(NC(=O)CSc2nnnn2C)n1 | -12.2% (inactive) | 
36 | CCOC(=O)c1ccc(Cl)c(NC(=O)c2ccc(-c3ccccc3)cc2)c1 | 0.219% (inactive) | 
37 | CCOC(=O)c1c(NC(=O)CSc2nnc(C)s2)sc2c1CCCCC2 |  | 11.2 µM (active)
38 | O=C1[C@H]2[C@H]3[C@H](O)[C@H](O)C/C(=N/OCc4ccccc4)[C@H]3CC[C@@H]2C(=O)N1Cc1ccc2c(c1)OCO2 | -16.6% [at 11.4 µM] (inactive) | 
39 | Cc1ccc(Cn2ccc(NC(=O)c3cc4nc(-c5ccco5)cc(C(F)(F)F)n4n3)n2)cc1 | -18.3% (inactive) | 
40 | O=C1c2ccccc2C(=O)N1CC1c2ccccc2CCN1S(=O)(=O)c1ccccc1 (stereo not drawn) |  | 3.16 µM (active)
41 | CNc1ncncc1-c1ccc(C(=O)N(C)C)cc1 | -6.73% [at 2.29 µM] (inactive) | 
42 | O=C1CCCCCC1C1(O)C(=O)Nc2ccc(Br)cc21 (stereo not drawn) | -11.1% (inactive) | 
43 | CN1CCN(C2=Nc3ccccc3Oc3ccc(Cl)cc32)CC1 | 2.74% (inactive) | 
44 | Cc1cc2c(nc1C)CCCN2C[C@@H](O)CN1CCN(C)CC1 | 29.4% [at 11.4 µM] (inactive) | 

Row | SMILES | activity, negative = inhibition | AC50
45 | COc1ccc(-n2c(=O)c(-c3cccs3)nc3cnc(N4CCNCC4)nc32)cc1 | -27.1% (inactive) | 
46 | Cc1nnc(-c2cnn(-c3ccccc3)c2N)n1Cc1ccc(F)cc1 |  | 15.8 µM (active)
47 | CCN(CC)CC[n+]1ccc2c(C)c3[nH]c4ccccc4c3c(C)c2c1 | 3.85% [at 11.4 µM] (inactive) | 
48 | O=C(Nc1c(C(=O)N2CCOCC2)cnn1-c1ccccc1)c1ccco1 | 4.62% (inactive) | 
49 | COc1cc(C2C(=O)N(C3CCCC3)CC(=O)N2Cc2ccco2)ccc1OC(C)C (stereo not drawn) |  | 10 µM (active)
50 | N#Cc1c(N2CCCCC2)nc(N)c2c(N)nc3c(c12)CC(c1ccccc1)O3 (stereo not drawn) |  | 4.47 µM (active)
51 | Cc1ccc(C)c(OCCCC(C)(C)C(=O)O)c1 |  | 6.31 µM (active)
52 | CCC(=O)OCc1c(C(F)(F)F)nn(C)c1Sc1ccc(F)cc1 |  | 10 µM (active)
53 | O=c1cc(N2CCC(Cc3ccccc3)CC2)[nH]c(=O)n1C1CCCCC1 |  | 12.6 µM (active)
54 | C[C@@](N)(Cc1c[nH]c2ccccc12)C(=O)O | -9.29% [at 11.4 µM] (inactive) | 
55 | CCCn1c(=O)c2c(ncn2C)n(CCC)c1=O | 3.38% (inactive) | 
56 | CCOc1ccc(Cl)cc1CNCCNCC(C)O (stereo not drawn) | 6.63% (inactive) | 
57 | CC(C)(C)c1ccccc1OCCN1CCCC1 | 8.57% (inactive) | 
58 | Cc1nc2cnc(N3CCN(C)CC3)nc2n(Cc2cccs2)c1=O | 10.7% (inactive) | 
59 | OCCCN=C1CCCCC1 | -11% [at 11.4 µM] (inactive) | 
60 | O=S(=O)(O)c1ccc2c(N=Nc3cccc4ccccc34)c(O)c(S(=O)(=O)O)cc2c1 | -3.82% [at 11.4 µM] (inactive) | 
61 | COc1ccc(C(=O)Nc2ccc(OCC(F)(F)C(F)F)c(C(F)(F)F)c2)cc1OC |  | 7.94 µM (active)
62 | Cc1nn(C(=O)c2ccco2)c(C)c1Sc1ccc(Br)cc1 |  | 3.98 µM (active)
63 | O=C1C=C[C@@H](O)[C@H]2[C@@H]3C(=O)N(c4cccc(Oc5ccccc5)c4)C(=O)[C@@H]3CC[C@H]12 | -24.8% [at 11.4 µM] (inactive) | 
64 | CCN(CC)CC[n+]1ccc2c(C)c3[nH]c4ccc(O)cc4c3c(C)c2c1 | -0.365% [at 11.4 µM] (inactive) | 
65 | Cc1nnc(NC(=O)CSc2ncnc3c2cnn3-c2ccccc2C)s1 | -21.4% (inactive) | 
66 | FC(F)(F)c1cc(CN2CCC3(CCNCC3)CC2)cc(C(F)(F)F)c1 | 9.64% (inactive) | 

Row | SMILES | activity, negative = inhibition | AC50
67 | CCS(=O)(=O)N1CCC(C(=O)NCCCOC)CC1 | -32.5% (inactive) | 
68 | CC(C)(C)CNC(CO)C12CC3CC(CC(C3)C1)C2 (stereo not drawn) | -9.91% (inactive) | 
69 | Cc1ccccc1-c1nc(NCc2cccnc2)c2ccccc2n1 | 9.82% [at 2.29 µM] (inactive) | 
70 | O=[N+]([O-])c1ccc2c(c1)Cc1cc(N=Cc3ccc4c(c3)OCO4)ccc1-2 | -3.27% [at 11.4 µM] (inactive) | 
71 | c1nc(NC2CCNCC2)c2cc(-c3ccoc3)ccc2n1 | -8.97% [at 2.29 µM] (inactive) | 
72 | CCCCc1ccc(NC(=S)NCc2cccs2)cc1 |  | 12.6 µM (active)
73 | NC[C@@H]1O[C@H](O[C@@H]2[C@H](O[C@@H]3O[C@H](CO)[C@@H](COC[C@H]4O[C@@H](CN)[C@@H](O)[C@@H](O)[C@@H]4N)[C@@H]3O)[C@@H](O)[C@@H](N)C[C@H]2N)[C@@H](N)[C@H](O)[C@@H]1O | -9.36% [at 25.6 µM] (inactive) | 
74 | CN1CCN(c2ncc3nc(-c4ccccc4)c(=O)n(Cc4cccs4)c3n2)CC1 | -19.8% (inactive) | 
75 | CN(C)S(=O)(=O)c1nc(Cl)c2[nH]cnc2n1 | 1.52% [at 11.4 µM] (inactive) | 
76 | CCOC(=O)C1=C(C)NC(C)=C(C(=O)OC)[C@@H]1c1cccc([N+](=O)[O-])c1 |  | 0.316 µM (active)
77 | CC1=CC(=C2C(=O)c3ccccc3C2=O)C=C(C)N1Cc1ccco1 |  | 2.24 µM (active)
78 | CO[C@H]1COC(=O)C/C=C\[C@H](C)[C@@H](OC)COC(=O)[C@@H](C)COC(=O)C/C=C\[C@@H]1C |  | 2.51 µM (active)
79 | C#CCOC(=O)Nc1ccc(=O)n(Cc2c(Cl)cccc2Cl)c1 |  | 1.58 µM (active)
80 | Cc1cc(OC(=O)c2ccc(Cl)cc2)cc(=O)n1C |  | 25.1 µM (active)
81 | CNc1c2c(nn1C)CCCC2 | 9.75% (inactive) | 
82 | CN(C(=O)C(Cl)Cl)c1ccc(OC(=O)c2ccco2)cc1 | 7.39% [at 25.6 µM] (inactive) | 
83 | COC(=O)C1(Cc2ccccc2)C=C2C(=C(C)C(=O)C2C)CN1 (stereo not drawn) | -21.6% (inactive) | 
84 | O=C1OCC(c2ccccc2)=C1c1ccc(S(=O)(=O)N2CCOCC2)s1 |  | 12.6 µM (active)
85 | Cc1ccccc1NS(=O)(=O)c1cc(C(=O)Nc2cccc(N(C)S(C)(=O)=O)c2)ccc1C |  | 0.794 µM (active)
86 | O=C(Cn1ccc([N+](=O)[O-])n1)NCc1cccs1 | -58.8% (inactive) | 
87 | CC(C)(C)C(=O)N(CCN(C(=O)C(C)(C)C)c1ccccc1)c1ccccc1 |  | 15.8 µM (active)
88 | c1ccc(CNc2ccnc(-c3ccoc3)n2)cc1 | -18.3% [at 2.29 µM] (inactive) | 
